# Among all 48,000 compounds or so, about 13,000 (27%) showed an effect of 50% or more. This is one part of the list.
# Test system: Wolbachia pipientis
# Assay: Anti-Wolbachia Cell-Based Screen
# Format: functional
# Set-up: scale not given: in the data most compounds retested in dose-response had high values
# Details: 5 µM
row,Structure (SMILES),Percent Effect [%]
1,O=c1ccc(-n2ccnc2)nn1CCNS(=O)(=O)c1ccc(F)c(Cl)c1,15.65
2,Cc1cc(NC(=O)NCCc2cccs2)n(C)n1,-8.078
3,CN(C)c1cc2c(nn1)CCN(C(=O)C1COc3ccccc3C1)C2 (stereo unspecified),-4.709
4,CN(C)C[C@H]1OC[C@@H]2CCN(C(=O)Cc3cccs3)C[C@@H]21.O=C(O)C(F)(F)F,-1.59
5,CN(Cc1ccncn1)C(=O)CCc1[nH]nc2c1CCCC2,105.8
6,CN(C)c1cc(CNC(=O)c2ccc(F)cc2F)ccn1,0.296
7,CCN(Cc1ccccc1C)S(C)(=O)=O,-4.247
8,CC(C)c1nc(C2CCCN2CCc2ccncc2)no1 (stereo unspecified),-3.016
9,CCC(C#N)NC(=O)c1sccc1OC (stereo unspecified),86.18
10,COCCCC(=O)NCc1cccc(NC(N)=O)c1,-9.096
11,CC1CCCCN1C(=O)CCn1cnc2sccc2c1=O (stereo unspecified),-3.502
12,CN(Cc1cccnc1)c1nccc(N2CCN[C@H]3CS(=O)(=O)C[C@H]32)n1,-2.359
13,Cc1cc(NC(=O)CN2CCc3nn(C)c(=O)cc3C2)on1,-13.84
14,CC(CCN(C)C)NC(=O)N1CCSC(C)(C)C1 (stereo unspecified),-16.4
15,CCC[C@H]1CN(Cc2ccc(N(C)C)nc2)C[C@@H]1NS(=O)(=O)CC,9.48
16,O=C(CC1CC1)N[C@@H]1CN(C(=O)c2ccsc2)C[C@@H]2CCCO[C@@H]21,100.4
17,Cn1ccc(C(=O)N2CCC3(CCN3c3ncccn3)C2)n1.O=C(O)C(F)(F)F (stereo unspecified),111.1
18,CCOc1cccc(CCNC(=O)Cc2ccccc2O)n1,-26.19
19,O=S(=O)(c1ccc(C(F)(F)F)cc1)N1CCC(OCc2ccccn2)C1 (stereo unspecified),-13.15
20,NC(=O)NC1CCN(Cc2ccc3c(c2)CCC3)CC1,-13.21
21,c1coc(-c2noc(CN3CCC(c4ccn[nH]4)CC3)n2)c1,3.524
22,NCc1cc(NCC(c2ccccn2)N2CCOCC2)ncn1 (stereo unspecified),-3.716

row,Structure (SMILES),Percent Effect [%]
1,CNc1cncc(C2CCCN2C(=O)c2ccc3c(c2)OCCO3)n1 (stereo unspecified),121
2,COCCOCC(=O)N1C[C@H]2CC[C@@H]1CN(C1Cc3ccccc3C1)C2,11.56
3,Cc1cc(CNC(=O)NC(C)c2ccc(N3CCOCC3)cc2)no1 (stereo unspecified),1.457
4,Cc1ncc2c(n1)CN(Cc1nc3ccccc3o1)CC2,10.13
5,c1cc(-c2cn3nccc3nc2C2CCCCC2)nc(N2CCCC2)n1,96.94
6,CC(=O)N1CC[C@]2(O)CCN(Cc3nc(C)c[nH]3)C[C@@H]2C1,-2.174
7,COc1ccc(NC(=O)CSC(F)(F)F)cn1,1.311
8,CN(C)C1CCCN(C(=O)NCCNC(=O)C2CCCCC2)C1 (stereo unspecified),2.915
9,COC[C@@]12CC[C@@H](N3CCOCC3)C[C@H]1CCN(c1ncccn1)C2,-5.007
10,COCc1cc(CNc2cnn(CC(F)F)c2)ccc1OC,109.5
11,CC(C)c1nnc(CN(C)C(c2ccccc2)c2ccc(F)cc2)o1 (stereo unspecified),6.032
12,O=S(=O)(c1ccccc1)N1CCCC(Cn2cncn2)C1 (stereo unspecified),-7.569
13,CC(C)c1n[nH]c(C2CN(C(=O)c3cccc4cn[nH]c34)CCO2)n1 (stereo unspecified),2.376
14,CC(C)NS(=O)(=O)c1cc(C(=O)O)cc(-c2ccc3c(c2)OCCO3)c1,-21.29
15,O=C([C@H](O)c1ccccc1)N1CCN(c2cccc(Cl)c2)C(=O)C1,-7.931
16,CS(=O)(=O)CCNCc1ccc(OCc2cscn2)cc1,-7.403
17,CC(=O)N1CCN(C(=O)C(C)n2cncn2)CC1 (stereo unspecified),5.614
18,CSCC(=O)NC(Cc1ccc(C)cc1)c1ccccn1 (stereo unspecified),-0.4247
19,CN(C)C(=O)c1nc(-c2ccc(S(C)(=O)=O)cc2)c2ccccn12,94.54
20,O=C(C1CCCC1)N1CCOC(c2nc(-c3ncccn3)no2)C1 (stereo unspecified),90.83
21,O=C1CCCN1CCCN1CCCC1Cn1cccn1 (stereo unspecified),2.247
22,CC(C)n1ccc(-c2cc(C(=O)NC3CC3)c3ccccn23)n1,-8.678

row,Structure (SMILES),Percent Effect [%]
1,CSc1ncc(CNC(C)c2cnn(-c3ccc(F)cc3F)c2C)cn1 (stereo unspecified),-22.9
2,COc1ccc(CN2CCC(c3cc(O)nc(C)n3)C2)c(F)c1 (stereo unspecified),113.4
3,COC(=O)CCCNC(=O)c1cc(COc2cncc(Cl)c2)on1,3.929
4,COc1cnc(N2CCC(c3ncc[nH]3)CC2)nc1,16.53
5,O=C(NCCOCCO)c1cccnc1Oc1ccc(Cl)cc1,144.4
6,CC(C)c1ccc(C(=O)N2CCOCC2CC(=O)c2ccco2)cn1 (stereo unspecified),178.1
7,CC(COc1ccccc1)NCc1nncn1C1CCCCC1 (stereo unspecified),-38.9
8,COc1ccc(-c2noc([C@@H]3C[C@H](NC(=O)NC(C)C)CN3C)n2)cc1,2.003
9,Cc1ccccc1C1CCN(CCn2cc(-c3nccn3C)nn2)C1 (stereo unspecified),-7.795
10,CCCc1cc(N2CCC(N[C@H]3CC[C@H](O)CC3)CC2)nc(C)n1,-4.932
11,CCn1cnnc1C1CCN(C(=O)C(OC)c2ccccc2)CC1 (stereo unspecified),-2.664
12,COc1ccc2c(c1)CC(C(=O)N(C)CCCc1cnn(C)c1)CO2 (stereo unspecified),-3.689
13,Cl.O=C(NC1CCCC1)c1ccnc(C2CCNCC2)c1,105.6
14,CCC1CN(CC(=O)N2CCN(C(C)=O)CC2)CCN1CCOC (stereo unspecified),107.2
15,COc1cccc(N2CCN(Cc3ccc4ccn(C)c4c3)CC2=O)c1,113.3
16,CC(C)(C)c1cc(CN2CCOC(CCc3ccccc3)C2)n[nH]1 (stereo unspecified),14.18
17,COc1ccccc1C(=O)N1CC(=O)N(Cc2ccco2)CC(O)C1 (stereo unspecified),85.9
18,CN(C)CCNC(=O)c1ccc(OC2CCN(C(=O)CO)CC2)c(Cl)c1,12.3
19,Cc1n[nH]cc1CNCC(c1ccsc1)N(C)C (stereo unspecified),26.65
20,NCc1cccc(-c2cccnc2C(=O)NCCN2CCCC2)c1,177.6
21,Cc1ncc(CNC(C)(C)CO)c2cc(C(=O)c3ccc(Br)cc3)oc12,82.9
22,CCC(C)N1Cc2c(C(=O)N3CCCC3)nn(C)c2C1.O=C(O)C(F)(F)F (stereo unspecified),4.311

# Reference: ChEMBL document CHEMBL3988442, “University of Dundee, Small-Polar-MMV Screening Library” (2021)
